According to PubChem BioAssay AID492967 (ICCB-Longwood Screening Facility, Harvard Medical School, 2010):
The campaign covered roughly 140,000 compounds. About 320 (0.23%) were called active. Rule as the data show it: active = z-score mostly below about -2.9 (no sharp cut-off); inactive = mostly above about -1.9. The entries come from a sample that favours actives as a whole.

What follows are molecules tested on CapD gamma-glutamyltranspeptidase (Bacillus anthracis Ames Ancestor) (assay: inhibition of CapD gamma-glutamyltranspeptidase – biochemical, fluorescence intensity, primary screen (AID 492967)). Conditions: purified CapD enzyme, fluorescence intensity read-out; active compounds read low.
In the case of CCOC(=O)N/N=C1/c2ccccc2C2(O)NC(=O)NC12O (centres undefined), the z-score was 0.15 (inactive). For Cc1c(NS(=O)(=O)c2ccc3c(c2)C(=O)c2ccccc2C3=O)c(=O)n(-c2ccccc2)n1C, the z-score was -0.465 (inactive). For Cc1cccc(N2CCN(C(=O)c3cccc(N4C(=O)C5C6C=CC(C6)C5C4=O)c3)CC2)c1C (centres undefined), the z-score was -0.42 (inactive). In the case of COC(=O)c1sc(-c2cccs2)cc1NS(=O)(=O)c1ccccc1, the z-score was 41.9 (inactive). With CC(C)CCOc1ccc(C(=O)C(C)C)cc1 the z-score was 0.445 (inactive). For O=C1CCc2ccccc2CN1, the z-score was 0.13 (inactive). In the case of O=C1NC(=S)N/C1=C/c1cc(I)cc(I)c1O, the z-score was -0.725 (inactive). With CC(C)(C)C(=O)N(Cc1cccnc1)Cc1ccc(Cl)cc1Cl the z-score was -0.865 (inactive). With C=C1Cn2c(nnc2-c2ccc(Br)cc2)S1 the z-score was 0.32 (inactive). O=[N+]([O-])c1ccc(-c2ccc(-c3[nH]c(-c4cccc([N+](=O)[O-])c4)nc3-c3ccccc3)cc2)cc1 was tested, and the z-score was 0.025 (inactive). In the case of O=C(CC(NCc1ccco1)C(=O)O)Nc1cccc(C(F)(F)F)c1 (centres undefined), the z-score was -0.155 (inactive). In the case of Cc1ccc2c(c1)c1c3n2CCN(S(C)(=O)=O)C3CCC1 (centres undefined), the z-score was 0.19 (inactive). For CC1CCC(C(C)C)C(OCC(O)CN2CCN(c3ccccc3)CC2)C1 (centres undefined), the z-score was 0.045 (inactive). For CC(C)(C)OC(=O)/N=C(\N)N(CCCC(NC(=O)OC(C)(C)C)C(=O)NCc1cccs1)C(=O)OC(C)(C)C (centres undefined), the z-score was -0.295 (inactive). In the case of Cc1c(Cl)cccc1N=C1NC(=O)/C(=C/c2ccco2)S1, the z-score was -1 (inactive). O=C(NCCc1ccccc1)c1cc2c(s1)CS(=O)(=O)C2 was tested, and the z-score was 0.17 (inactive). In the case of CC(Oc1ccc(OC(C)C(=O)/C=C/N(C)C)cc1)C(=O)/C=C/N(C)C (centres undefined), the z-score was -1.18 (inactive). CCC(C)NC(=O)c1onc(C)c1Cl (centres undefined) was tested, and the z-score was -0.44 (inactive). CN(Cc1ccccc1)C(=O)Cn1ncc2c3ccccc3n(Cc3ccccc3F)c2c1=O was tested, and the z-score was 0.685 (inactive). O=C(O)CCCN1C(=O)/C(=C2\SC(=S)N(CCCC(=O)O)C2=O)SC1=S was tested, and the z-score was 1.03 (inactive). For Nc1c(C(=O)O)noc1C(=O)c1ccccc1, the z-score was 2.44 (inactive). COc1cc2c(C(=O)NCCC(C)C)cn(C)c(=O)c2cc1OC was tested, and the z-score was 0.63 (inactive). For CC1=C(C(=O)OCCc2ccccc2)C(c2ccccc2C(F)(F)F)NC(=O)N1C (centres undefined), the z-score was -0.495 (inactive). In the case of Cc1cc(=O)oc2c3c(ccc12)OCN(c1ccccc1Cl)C3, the z-score was 21.1 (inactive). For COc1cccc(C(=O)c2cc3ccc(O)cc3oc2=O)c1, the z-score was -6.04 (active). In the case of COc1ccc(/C=C/C(=O)N2CCN(C(c3ccccc3)c3ccccc3)CC2)cc1OC, the z-score was 4.64 (inactive). In the case of C=CCOC(=O)c1cc(-c2ccc(/C=C3/NC(=S)NC3=O)o2)ccc1Cl, the z-score was 0.96 (inactive). In the case of O=C(O)Cn1cc(/C=C2\C(=O)NN(c3ccccc3)C2=O)c2ccccc21, the z-score was -6.26 (active). With CC(C)(C)c1ccc(S(=O)(=O)Nc2ccc3c(c2)N(S(=O)(=O)c2cccc(C(F)(F)F)c2)CC3)cc1 the z-score was -0.6 (inactive). For O=C(C1CCN(S(=O)(=O)c2ccc3[nH]c4c(c3c2)CCCCC4)CC1)N1CCCC1, the z-score was -0.165 (inactive). For COc1ccc2nc3oc(C(=O)NC4CC4)cc3cc2c1, the z-score was 3.45 (inactive). For Cc1cccc(-n2nc3c(c2NC(=O)/C=C\c2ccco2)CSC3)c1C, the z-score was -4.94 (active). CSc1ccc(-c2ncnn2-c2ccc(Cl)cc2)cc1 was tested, and the z-score was -0.715 (inactive). For O=C(CN1C(=O)CC(c2ccccc2)Sc2ccccc21)NCc1ccccc1 (centres undefined), the z-score was -0.28 (inactive). For Cc1ccc(N2CCN(c3ccccc3)CC2)nn1, the z-score was -0.315 (inactive). In the case of O=C(NCCCN1CCCCC1)c1cc(-c2ccncc2)nc2ccccc12, the z-score was 0.14 (inactive). In the case of O=C(Nc1nccs1)c1cc(=O)c2ccccc2o1, the z-score was -0.41 (inactive). In the case of Oc1c(Br)cc(Br)cc1C=Nc1ccc(Oc2ccc(Cl)cc2)cc1, the z-score was -1.07 (inactive). In the case of COc1ccc(CCNC(=O)CCC(=O)Nc2nc(-c3cc4ccccc4oc3=O)cs2)cc1OC, the z-score was 0.27 (inactive). For O=C(O)c1cc2ccccc2c(=O)s1, the z-score was 0.97 (inactive). With Cc1nc2ccccc2n1CC1CC1(Cl)Cl (centres undefined) the z-score was -0.66 (inactive). For COc1ccc(S(=O)c2ccccc2C(=O)O)cc1 (centres undefined), the z-score was 0.375 (inactive). For O=C1CCCC2=C1C(c1ccc(Cl)cc1)c1c(ccc3ccccc13)N2 (centres undefined), the z-score was 0.255 (inactive). CCOc1ccc(CCNC(=O)c2nnc(-c3cccnc3)o2)cc1OCC was tested, and the z-score was 0.25 (inactive). C=CCN1CCN(C(=O)C2CC2)CC1 was tested, and the z-score was 0.655 (inactive). With CC1(C)OCC([C@H]2O[C@@H]3OC(C)(C)OC3C2OC(=O)Nc2ccc(Cc3ccc(NC(=O)OC4C5OC(C)(C)O[C@H]5O[C@@H]4C4COC(C)(C)O4)cc3)cc2)O1 (some centres undefined) the z-score was -0.275 (inactive). For Cc1c(Cl)cccc1NC(=O)c1ccc(-n2cccn2)c([N+](=O)[O-])c1, the z-score was 2.56 (inactive). With NC(=O)CCc1cn(-c2ccccc2)nc1-c1ccccc1 the z-score was -0.045 (inactive). With CC12CCC(C(=O)O)(CC1=O)C2(C)C (centres undefined) the z-score was -0.19 (inactive). Cc1ccc(Oc2cc(Oc3ccc(C)cc3)c3noc4c3c2C(=O)c2ccccc2-4)cc1 was tested, and the z-score was 0.03 (inactive). COc1cc(C(=O)Nc2c3c(nn2-c2cccc(C)c2C)CS(=O)(=O)C3)cc(OC)c1OC was tested, and the z-score was 0.345 (inactive). O=C(COC(=O)Cc1ccsc1)Nc1ccccc1C(F)(F)F was tested, and the z-score was -1.17 (inactive). CN(C(=O)Cn1nc(Cc2ccncc2)c2ccccc2c1=O)c1ccccc1 was tested, and the z-score was 5.11 (inactive). For COc1ccc(C(=O)NNC(=O)C2CCN(c3ccc(C(F)(F)F)cn3)CC2)cc1, the z-score was 3.11 (inactive). COc1ccc(C2CC(=O)C3=C(C2)Nc2ccc4ccccc4c2C3c2ccc3c(c2)OCO3)cc1 (centres undefined) was tested, and the z-score was 1.5 (inactive). For CC(C)Oc1ccccc1C(N)=O, the z-score was -0.285 (inactive). With O=C1/C(=C/c2ccc(Br)cc2)C=C(c2ccccc2)N1c1ccccc1Br the z-score was -0.72 (inactive). For COc1ccc(C(Nc2ncnc3c2ncn3C2CC=C(CO)CC2)(c2ccccc2)c2ccccc2)cc1 (centres undefined), the z-score was -0.275 (inactive). COc1ccc(CN2C(=O)CC(C(=O)Nc3ccc(F)cc3)SC2=Nc2ccccc2)cc1 (centres undefined) was tested, and the z-score was -0.02 (inactive). In the case of CC(=O)Nc1ccccc1C(=O)OCC(=O)Nc1nc2ccccc2s1, the z-score was -0.695 (inactive). CC1=NN(c2ccccc2)C(=O)CC1 was tested, and the z-score was 0.205 (inactive). For O=C(c1ccco1)N1CCN(Cc2cccc(C(F)(F)F)c2)CC1, the z-score was 0.64 (inactive). CCC(C(=O)Nc1cccc(OC)c1)N1C(=O)CCn2nccc21 (centres undefined) was tested, and the z-score was 0.745 (inactive). In the case of CCNC(=O)C(=O)Nc1cccc(C(F)(F)F)c1, the z-score was 0.01 (inactive). In the case of O=C(c1ccc(Cn2c(=S)[nH]c3ccc(Br)cc3c2=O)cc1)N1CCN(C(=O)c2ccco2)CC1, the z-score was 0.025 (inactive). With O=C(COc1ncn(-c2ccccc2)n1)N/N=C/c1cc(OCc2ccccc2)cc(OCc2ccccc2)c1 the z-score was -1.07 (inactive). C=CCN(C(=O)c1ccc(N2CC3CC(C2)c2cccc(=O)n2C3)c(NC(=O)c2ccc(OC)cc2)c1)c1ccccc1 (centres undefined) was tested, and the z-score was -0.49 (inactive). In the case of O=C(Oc1ccc(C=Nc2cccc(Br)c2)cc1)c1ccccn1, the z-score was -0.36 (inactive). With O=C(c1ccccc1)C(O)c1c[nH]c2ccccc12 (centres undefined) the z-score was 0.51 (inactive). Cc1ccc(-c2n[nH]c3c2C(c2ccccc2F)N(c2ccc(F)cc2)C3=O)cc1 (centres undefined) was tested, and the z-score was -0.525 (inactive). For O=C(/C=C/c1cn(-c2ccccc2)nc1-c1ccc(F)cc1)NCc1cccnc1, the z-score was 2.33 (inactive). For O=[N+]([O-])c1cccc(C2(O)CN(c3ccc(Cl)cc3)C3=[N+]2CCCS3)c1 (centres undefined), the z-score was 0.185 (inactive). In the case of CC1(C)CC(=O)C(=Cc2c[nH]c3ccccc23)C(=O)C1, the z-score was -4.71 (active). With O=C1CC(c2c(Cl)cccc2Cl)c2ccc3ccccc3c2N1 (centres undefined) the z-score was 0 (inactive). For COc1ccc2oc(=O)c(C(=O)NC(C)(C)C)cc2c1, the z-score was 13.9 (inactive). CC(C)C(O)(C(=O)OC[C@@H]1CC[N+]2([O-])CCC[C@@H]12)C(C)O (some centres undefined) was tested, and the z-score was 0.78 (inactive). In the case of COc1ccc(CCNC(=O)c2cn(C)c(=O)c3cc(OC)c(OC)cc23)cc1OC, the z-score was 1.5 (inactive). COc1ccc(C(=O)N2CCN(C(=O)OCc3ccc(SC(F)(F)F)cc3)CC2)cc1F was tested, and the z-score was 0.325 (inactive). In the case of O=C(O)CC(CC(=O)Oc1ccccc1N1CCCC1)c1ccccc1 (centres undefined), the z-score was -0.435 (inactive). In the case of CCC(=O)NCCc1nc2ccccc2n1CC, the z-score was -0.29 (inactive). O=C1c2ccccc2C(=O)N1CC1c2ccccc2CCN1S(=O)(=O)c1cccc2nsnc12 (centres undefined) was tested, and the z-score was -0.52 (inactive). With COc1ccc(OC)c(-n2c(=S)[nH]c3cc(C(=O)Nc4ccc(OC)c(OC)c4)ccc3c2=O)c1 the z-score was -1.08 (inactive). For Nc1ccc2c(c1)C/C(=C\c1ccco1)C2=O, the z-score was -3.17 (inactive). With Cc1ccc2c(c1)-c1onc(C(=O)NC3CCCCC3)c1CO2 the z-score was 3.98 (inactive). For Cc1ccc(C(=O)N/C(=C\c2ccccc2)C(=O)Nc2c(C)n(C)n(-c3ccccc3)c2=O)cc1, the z-score was -0.355 (inactive). In the case of COc1cc(NC(=O)c2cc(N(C)C)nc(N(C)C)n2)cc(OC)c1, the z-score was 4.64 (inactive). In the case of O=C(CSc1ccc(Cl)cc1)N1CCC(C(F)(F)F)CC1, the z-score was 0.56 (inactive). With O=C(OCCN1C(=O)c2ccccc2C1=O)c1ccc(Cl)cc1 the z-score was 0.395 (inactive). With C=CCn1c(=S)sc2c(SCC(=O)N3CCc4ccccc43)ncnc21 the z-score was 1.31 (inactive). O=C(O)c1cc2cccnc2nc1C(F)(F)F was tested, and the z-score was -0.285 (inactive). COc1ccc(C(=O)OC2CC(C)=CCC3(C)CCC(O)(C(C)C)C23)cc1O (centres undefined) was tested, and the z-score was -0.385 (inactive). With Cc1cc(C)nc(N2CCN(C(=O)C(C)(C)C)CC2)n1 the z-score was -0.02 (inactive). For O=C(CSc1nc2ccc(Br)cc2c(=O)n1-c1ccccc1)NCc1ccco1, the z-score was 0.585 (inactive). With Nc1[nH]c(=S)sc1C(=O)Nc1nccs1 the z-score was -5.56 (active).
